In PubChem BioAssay (NCI):
Compounds without any hit were thinned out: in the full panel of roughly 79,000, 15% have a hit. Unmarked numbers belong to inactive results. No stated cut-off is given here; in the data, active means growth inhibition above about 70%; inactive means the rest.

experiment: NCI Yeast Anticancer Drug Screen. Data for the sgs1 mgt1 strain (AID 161);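 further: 0% = growth of cultures given vehicle only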; conditions: S. cerevisiae sgs1 mgt1 strain, hits give high values; at 50.0 µM unless noted
Summary of the method: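 Percent growth inhibition was derived by comparing compound-exposed mutant yeast with vehicle-exposed cultures. The strain carries alterations in DNA damage repair.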

SMILES | growth inhibition [%]
CCOc1ccc(N=Nc2c(-c3ccccc3)nn(C(=O)CC(=O)Nc3ccccc3Cl)c2-c2ccccc2)cc1 | 34.6
CN(C)C(n1cc2c(c1)-c1ccc(Cl)cc1C(c1ccccc1F)=NC2)n1cc2c(c1)-c1ccc(Cl)cc1C(c1ccccc1F)=NC2 | 1
C1CSCCSCCS1 | 20.1
Cc1ncc(CO)c(/C=N\OCc2cccc(Cl)c2)c1O | -1.5
N#C/C(=C\c1ccccc1)c1cccc(F)c1 | 18.2
O=[N+]([O-])c1c[nH]c2ncnc(Cl)c12 | 0.35
O=C(N/N=C/c1ccc(O)cc1)C(c1ccccc1)N1CCCCC1 (stereo not drawn) | -7.4
COc1ccc(N=C=Nc2ccc(OC)cc2)cc1 | 4.15
OCc1ccccc1Sc1ccccc1CO | 2.6
CCNC(=O)c1ccc(C(C)C)cc1 | 14.2
CCOC(=O)Cc1ccc(N(CCO)CCO)cc1 | 22.8
Cc1cc(C(=O)C(C#N)=Nc2ccc(N(C)C)cc2)c(CN2C(=O)c3ccccc3C2=O)c(=O)n1C | 19.3
O=C(O)c1cccc(OCCO)c1 | -35.8
Nc1cncnc1N | 31.9
CC1(C)Oc2ccccc2OC1O (stereo not drawn) | -1.75
C/C=C/C=C/C(=O)OCCCC | -8.55
Cc1ccc(C(=O)CC2=Nc3nnc(CCCCCCCc4nnc5n4C(=O)C(CC(=O)c4ccc(C)cc4)=N5)n3C2=O)cc1 | -0.1
CC1CC1C(N)C1CC1C (stereo not drawn) | -1.95
